Source: PubChem BioAssay (Tox21)
Results filed as inconclusive are left out. The source made the active and inactive calls. Unless noted, calls come from the whole dose curve; as a rule, active = well fitted curve in the direction sought with a large enough effect in the repeat runs; inconclusive = weak or mixed curves; inactive = no such curve, though single readings can be large; an effect the other way counts as inactive or inconclusive.

Experiments:
[1] = qHTS assay for small molecule agonists of the p53 signaling pathway (AID 651631; calls by dose curve; note: nearly all actives have a fitted effect of over 15% in size)
Procedure, shortened: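 p53RE-bla HCT-116 cells; compounds 16 h, 37 °C; LiveBLAzer B/G FRET substrate 2 h RT; fluorescence intensity read-out, qHTS format.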

[2] = qHTS assay for small molecules that induce genotoxicity in human embryonic kidney cells expressing luciferase-tagged ATAD5 (AID 651632); note: nearly all actives have a fitted effect of over 15% in size
Procedure, shortened: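 Genotoxicity read-out via ATAD5-luciferase: HEK293T cells, 16 hr compound incubation at 37C, Amplite detection.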

[3] = qHTS assay for small molecule agonists of the p53 signaling pathway - cell viability (AID 651633; calls by dose curve;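 note: p53RE-bla HCT reporter cells with a stable beta-lactamase p53 reporter; series mostly up to about 83 µM; nearly all actives have a fitted effect of over 30% in size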)
Procedure, shortened: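 Viability counter-read: CellTiter-Glo luminescence (30 min, room temperature) in the same p53RE-bla plates. These plates had been exposed to compounds for 16 h at 37 C.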

[4] = qHTS assay for small molecules that induce genotoxicity in human embryonic kidney cells expressing luciferase-tagged ATAD5 - cell viability (AID 651634; calls by dose curve; note: nearly all actives have a fitted effect of over 25% in size)
Procedure, shortened: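 Live-cell protease activity (CellTiter-Fluor, fluorescence) indicates viability. HEK293T cells with luciferase-tagged ATAD5; 15.5 hr compound treatment at 37C.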

[5] = qHTS assay for small molecule disruptors of the mitochondrial membrane potential - cell viability (AID 720634; calls by dose curve;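 note: human HepG2 liver cancer cells; series mostly up to about 83 µM; nearly all actives have a fitted effect of over 20% in size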)
Procedure, shortened: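 Human hepatoma HepG2 cells were treated for 1 hr with test chemicals, then given m-MPI dye and CellTiter-Glo. Cell viability reflects luminescence proportional to cellular ATP.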

[6] = qHTS assay to test for compound auto fluorescence at 590 nm (red) in HepG2 cells (AID 720674)
Procedure, shortened: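 We screened compounds on adherent HepG2 cells, incubating them for an hour at 37 C in 5% CO2 before reading emission at 590 nm under 540 nm excitation; values reflect equivalence to Rose Bengal sodium fluorescence.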

[7] = qHTS assay to test for compound auto fluorescence at 535 nm (green) in HepG2 cells (AID 720675)
[8] = qHTS assay to test for compound auto fluorescence at 460 nm (blue) in HEK293 cells (AID 720678)
Procedure, shortened: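 Intrinsic compound fluorescence is recorded in live HEK293 cultures after overnight incubation at 37C, 5% CO2, using excitation 405 nm and emission 460 nm. Values are referenced to triamterene.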

[9] = qHTS assay to test for compound auto fluorescence at 590 nm (red) in HEK293 cells (AID 720679)
Procedure, shortened: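 Red autofluorescence, HEK293 cells: 2,000 cells/well; attach 4-5 hr 37C; add 23 nL cpd or DMSO; incubate o/n 37C 5% CO2; read Ex540/Em590; Rose Bengal sodium reference.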

[10] = qHTS assay to test for compound auto fluorescence at 535 nm (green) in HEK293 cells (AID 720680)
[11] = qHTS assay to test for compound auto fluorescence at 460 nm (blue) in HEK293 cell free culture (AID 720681)
Procedure, shortened: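 Blue fluorescence (Ex 405/Em 460 nm, triamterene-equivalent) was read immediately after pin transfer of compound or DMSO into medium (DMEM, 10% FBS) without cells.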

[12] = qHTS assay to test for compound auto fluorescence at 535 nm (green) in HEK293 cell free culture (AID 720682)
Procedure, shortened: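 Cell-free medium (DMEM, 10% FBS) receives compound or DMSO by pintool. Plate read directly at Ex 485/Em 535 nm. Signal converted to fluorescein equivalency.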

[13] = qHTS assay to test for compound auto fluorescence at 590 nm (red) in HEK293 cell free culture (AID 720683)
Procedure, shortened: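 Red-channel autofluorescence of compounds in culture medium (DMEM, 10% FBS), no cells, measured at 540/590 nm. Rose Bengal sodium is the reference fluorophore for equivalence.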

[14] = qHTS assay to test for compound auto fluorescence at 590 nm (red) in HepG2 cell free culture (AID 720684)
Procedure, shortened: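 Steps: dispense MEM/10% FBS medium, no cells; pin compound or DMSO vehicle; read red channel, Ex/Em 540/590 nm. Output given as Rose Bengal sodium equivalents.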

[15] = qHTS assay to test for compound auto fluorescence at 460 nm (blue) in HepG2 cell free culture (AID 720685)
Procedure, shortened: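 Compound (23 nL) or DMSO pinned into cell-free MEM with 10% FBS; blue fluorescence read at 405/460 nm excitation/emission, expressed as auto-fluorescence equivalency to triamterene.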

[16] = qHTS assay to test for compound auto fluorescence at 535 nm (green) in HepG2 cell free culture (AID 720686)
[17] = qHTS assay to test for compound auto fluorescence at 460 nm (blue) in HepG2 cells (AID 720687)
Procedure, shortened: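 Blue-channel autofluorescence (Ex/Em 405/460 nm, triamterene-equivalent) was measured after 1 hr compound exposure at 37 C, 5% CO2. Cells were HepG2, plated overnight at 37 C in MEM plus 10% FBS.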

[18] = biological target: Glucocorticoid receptor (Homo sapiens) (UniProt P04150); assay: qHTS assay to identify small molecule agonists of the glucocorticoid receptor (GR) signaling pathway (AID 720691; active = well fitted activation curve with a large enough effect in the signal ratio in the repeat runs, not every such curve was filed as active; the % refers to the signal ratio)
Procedure, shortened: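 Beta-lactamase reporter activity, read as fluorescence intensity, was measured in GR-bla HeLa cells exposed to compounds for 18 h at 37 C and then loaded with LiveBLAzer B/G FRET substrate for 2 h at room temperature.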

[19] = biological target: Glucocorticoid receptor (Homo sapiens) (UniProt P04150); assay: qHTS assay to identify small molecule antagonists of the glucocorticoid receptor (GR) signaling pathway (AID 720692; active = well fitted inhibition curve with a large enough effect in the signal ratio in the repeat runs, not every such curve was filed as active; the % refers to the signal ratio)
Procedure, shortened: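 Fluorescence from cleaved LiveBLAzer B/G FRET substrate reports GRE-driven beta-lactamase in HeLa cells; compounds are tested against 5 nM dexamethasone (final) over 18 h at 37 C, substrate incubation 2 h at room temperature.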

[20] = qHTS assay for small molecule disruptors of the mitochondrial membrane potential (AID 720635)
Procedure, shortened: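 Mitochondrial membrane potential tracked with Mito-MPS dye, red aggregates (ex 540/em 590 nm) against green monomers (ex 490/em 535 nm). Compound treatment 1 hr at 37C, dye 30 min in HepG2.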

Measured: Potency

Sequence of Glucocorticoid receptor (Homo sapiens) (P04150 whole entry, looked up): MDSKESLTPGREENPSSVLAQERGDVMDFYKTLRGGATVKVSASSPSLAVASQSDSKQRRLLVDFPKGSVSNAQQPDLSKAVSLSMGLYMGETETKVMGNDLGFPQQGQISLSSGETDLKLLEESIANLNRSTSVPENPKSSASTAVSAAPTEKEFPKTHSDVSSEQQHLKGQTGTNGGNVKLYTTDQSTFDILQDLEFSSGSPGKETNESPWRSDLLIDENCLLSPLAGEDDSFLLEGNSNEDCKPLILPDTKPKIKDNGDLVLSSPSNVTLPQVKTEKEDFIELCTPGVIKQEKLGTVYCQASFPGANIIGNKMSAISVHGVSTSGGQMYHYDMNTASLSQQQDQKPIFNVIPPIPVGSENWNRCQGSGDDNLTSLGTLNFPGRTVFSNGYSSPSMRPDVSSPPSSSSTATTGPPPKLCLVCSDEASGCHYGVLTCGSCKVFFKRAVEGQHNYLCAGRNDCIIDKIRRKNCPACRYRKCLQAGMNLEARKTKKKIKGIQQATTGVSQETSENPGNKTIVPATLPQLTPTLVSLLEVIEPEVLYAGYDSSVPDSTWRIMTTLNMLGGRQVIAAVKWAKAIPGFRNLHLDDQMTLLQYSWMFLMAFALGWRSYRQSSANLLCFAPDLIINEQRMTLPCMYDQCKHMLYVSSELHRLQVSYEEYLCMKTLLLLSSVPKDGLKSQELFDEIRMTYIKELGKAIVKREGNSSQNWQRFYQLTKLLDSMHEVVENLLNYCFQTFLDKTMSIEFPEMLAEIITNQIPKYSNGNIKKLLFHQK

O=C1CC(=O)NC(=O)N1
not listed: [20]
inactive: all other assays above

C=CCc1cc(OC)c2c(c1)OCO2
not listed: [12] | [16] | [19]
inactive: all other assays above

Clc1ccc(C(Cl)(Cl)Cl)cn1
not listed: [20]
inactive: all other assays above

O=C(Cl)c1ccccc1
not listed: [18] | [19] | [20]
inactive: all other assays above

[P]#[In]
not listed: [20]
inactive: all other assays above

COC(=O)[C@@H](N)CCCN/C(N)=N/[N+](=O)[O-]
not listed: [10] | [19]
inactive: all other assays above

CN(CCO)CCO
not listed: [19] | [20]
inactive: all other assays above

O=C(Cl)C(Cl)Cl
not listed: [18] | [19] | [20]
inactive: all other assays above

CCOP(=O)(CN(CCO)CCO)OCC
not listed: [14] | [16]
inactive: all other assays above

C[C@H](CN1CCOCC1)C(C(=O)N1CCCC1)(c1ccccc1)c1ccccc1
not listed: [20]
inactive: all other assays above

C#CCOC(=O)/C=C(C)/C=C/CC(C)CCCC(C)C (stereo not given)
not listed: [18] | [19] | [20]
inactive: all other assays above

CNC(=O)NC(O)C(Cl)(Cl)Cl (stereo not given)
not listed: [18] | [19] | [20]
inactive: all other assays above

Cc1cccc2sc3nncn3c12
not listed: [18] | [19] | [20]
inactive: all other assays above

CC(C)NCC(O)c1ccc([N+](=O)[O-])cc1 (stereo not given)
not listed: [12]
inactive: all other assays above

CC(C)(O)C(Cl)(Cl)Cl
not listed: [10] | [18] | [19]
inactive: all other assays above

CC(C)c1ccc(O)cc1
not listed: [16] | [19] | [20]
inactive: all other assays above
